# KCNK9 inh: KCNK9 potassium channel inhibitors, primary screen, HEK293 cells, thallium flux. Potassium channel subfamily K member 9 (Homo sapiens), Q9NPC2. FluxOR thallium flux fluorescence; stronger effect = lower value. B-score at 10 µM. 310,000 compounds, 1.2% hits. AID 488922, 2010;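 active = ratio B-score over 3 SD below the library mean, with starting fluorescence within 5 SD of its mean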;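 also: negative B-score means less thallium flux so channel inhibition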
# KCNK3 block: human KCNK3 channel inhibitors, primary screen, CHO cells, FluxOR thallium flux, B-score; Potassium channel subfamily K member 3 (Homo sapiens), O14649; FluxOR fluorescence; stronger effect = lower value; B-score at 10 µM; 340,000 compounds, 0.84% hits; AID 602410, 2012;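 active = B-score under library mean minus 4 SD, starting fluorescence ratio at most library mean plus 5 SD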;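 also: more negative B-score means stronger inhibition of thallium flux through KCNK3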
# ANO1 block: TMEM16A chloride channel inhibitors, primary screen, cell-based, HTS | Anoctamin-1 (Mus musculus), Q8BHY3 | HEK293 TMEM16A/YFP iodide influx fluorescence, ionomycin | normalized B-score (activity score, 25-100; higher = stronger inhibition) at 10 µM | 310,000 compounds, 1.2% hits;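 active = ratio plate-corrected score three or more library SD toward inhibition, starting fluorescence score within five deviations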;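 also: score derived from kinetic fluorescence span divided by baseline fluorescence per well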
# ANO1 activ: TMEM16A chloride channel activators or potentiators, primary screen, cell-based, HTS; B-score at 10 µM; Anoctamin-1 (Mus musculus), Q8BHY3; AID 623877, 2012; 340,000 compounds, 0.3% hits; HEK293 TMEM16A/YFP-H148Q/I152L, iodide quench fluorescence; stronger effect = lower value;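 active = fluorescence-ratio B-score plate-corrected deviation score at least 3 library SD below zero, with starting fluorescence score within 5 deviations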;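 also: channel opened by trigger with iodide after compound preincubation; score built on the fluorescence ratio of max minus min over baseline; more negative score means more quench and so TMEM16A activation or potentiation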
# Kir21 inh: inhibitors of mouse Kir2.1 inward-rectifier potassium channel | B-score at 10 µM | AID 1672, 2009 | Inward rectifier potassium channel 2 (Mus musculus), P35561 | HEK293-Kir2.1, FluxOR thallium flux fluorescence; stronger effect = lower value | 310,000 compounds, 0.85% hits;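 active = fluorescence ratio B-score at or below minus 3 SD of library scores, with starting-brightness B-score within 2 SD, cut at about -4.2 in these data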;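 also: channel flux triggered by added potassium and thallium sulfate stimulus; B-score of peak minus minimum fluorescence over baseline after thallium stimulus; more negative B-score means stronger Kir2.1 block with less thallium influx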
# Target sequence (P35561 whole entry, looked up): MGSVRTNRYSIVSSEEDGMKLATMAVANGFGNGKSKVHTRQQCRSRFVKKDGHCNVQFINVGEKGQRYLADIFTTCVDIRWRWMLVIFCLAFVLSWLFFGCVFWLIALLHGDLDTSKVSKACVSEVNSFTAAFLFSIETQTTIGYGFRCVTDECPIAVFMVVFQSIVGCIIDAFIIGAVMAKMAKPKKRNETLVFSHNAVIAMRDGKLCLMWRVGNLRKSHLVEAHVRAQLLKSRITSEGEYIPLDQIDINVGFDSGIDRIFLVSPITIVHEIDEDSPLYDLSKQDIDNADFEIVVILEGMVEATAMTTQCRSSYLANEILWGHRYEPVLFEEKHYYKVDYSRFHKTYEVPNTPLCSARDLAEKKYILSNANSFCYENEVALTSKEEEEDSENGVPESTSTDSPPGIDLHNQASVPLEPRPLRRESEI
# A number is an active result; – = inactive; · = no result given. The list is not random: actives were taken first. Their share in the collection is about 3.5%.
SMILES,KCNK9 inh,KCNK3 block,ANO1 block,ANO1 activ,Kir21 inh
OCC1(Cc2cccc(C(F)(F)F)c2)CCN(Cc2cc3ccccc3o2)CC1,–,–,–,–,–
COc1ccc(C(=O)Nc2sc(C)c(-c3ccccc3)c2C#N)cc1OC,–,-11,–,–,–
C=C(C)COc1ccc(-c2[nH]ncc2Oc2cccc(OC)c2)c(O)c1,–,–,–,–,–
O=C(c1coc2ccc(O)c(CN3CCOCC3)c12)C1CC1,–,–,–,–,–
COc1cc(C(=O)NS(=O)(=O)c2ccccc2C)ccc1Cc1cn(C)c2ccc(NC(=O)OC3CCCC3)cc12,–,·,100,·,–
COc1ccc(N=Cc2[nH]c3ccccc3c2O)cc1,–,–,–,-7.59,–
CCOc1ccc(OCC(=O)OCc2cc(=O)n3cc(Br)ccc3n2)cc1,·,–,·,-10,·
Cc1c(N=Cc2cccs2)c(=O)n(-c2ccccc2)n1C,–,–,100,–,–
CCCCCOc1ccc(/C(C)=N/NC2=NCCN2)cc1,–,–,–,–,–
Cc1ccc(C(OCCN(C)C)c2cccc(C(F)(F)F)c2)cc1 (configuration not stated),–,–,–,–,-5.2
CC(=O)Nc1ccc(NC(=O)CC2(CC(=O)N3CCOCC3)CCCC2)cc1,·,–,·,–,·
O=C(COC(=O)c1ccccc1NS(=O)(=O)c1ccc(Cl)cc1)NCc1ccccc1,–,–,100,–,–
C=CCOc1ccccc1CN(C(=O)CCl)c1ccc2c(c1)OCO2,–,–,–,–,-4.2
CC(NCC(O)COc1ccc2ccccc2c1)c1ccccc1 (configuration not stated),–,–,–,–,–
COCCN(C(=O)COC(=O)/C=C/c1ccc2c(c1)OCO2)c1c(N)n(Cc2ccccc2)c(=O)[nH]c1=O,–,–,–,–,–
O=S(=O)(N/N=C\c1cccc(F)c1)c1ccccc1,–,–,–,–,–
CCCn1c(CN2CCCCC2C)nc2c1c(=O)n(C)c(=O)n2C (configuration not stated),–,–,–,–,–
C[C@@H]1CC=C[C@H]2[C@H]1C(=O)N(Cc1ccccc1)[C@H]2c1ccc(F)c(Br)c1,-19,·,·,·,–
COc1ccc(Cl)cc1-c1n[nH]c(=S)n1Cc1ccccc1,–,–,–,–,-4.3
O=C(Cc1c(F)cccc1Cl)NNC(=O)Nc1ccc2c(c1)OCO2,–,–,–,–,–
Cc1ccc(S(=O)(=O)Nc2ccccc2C(=O)N2CCCCCC2)cc1,–,–,–,–,–
CCOc1cc(/C=C(\C#N)C(=O)NCc2cccnc2)ccc1O,–,–,–,–,–
O=C(NCc1ccc(F)cc1)c1cc2sccc2n1Cc1ccc(F)cc1,-10,·,–,·,–
Cc1ccc(S(=O)(=O)N2CCN(CCC#N)CC2)cc1,–,–,–,–,–
Clc1ccc2c(c1)-c1nnc(Br)n1-c1ccccc1S2,–,–,–,–,-7.2
SMILES,KCNK9 inh,KCNK3 block,ANO1 block,ANO1 activ,Kir21 inh
Cn1c(-c2ccc3c(c2)OCO3)cnc1NCc1ccccc1Cl,–,–,–,–,-4.26
Cc1ccc2cc(C)c3nnc(SCC(=O)c4cccs4)n3c2c1C,–,–,–,–,-5.1
CCC(CC)C(=O)OCC(=O)Nc1cccc(S(=O)(=O)N(C)c2ccccc2)c1,-7.2,–,–,–,–
Cc1cc(C)c2nc(N3CCC(C(=O)NCCCN4CC(C)CC(C)C4)CC3)sc2c1 (configuration not stated),–,–,–,–,-6.78
COc1ccc(C)cc1S(=O)(=O)N1CCc2ccccc2C1,–,–,–,–,-4.26
Nc1c(C(=O)NCC2CCCO2)sc2nc3c(c(-c4ccco4)c12)CC/C3=C\c1ccco1 (configuration not stated),·,-12,·,–,·
Clc1nssc1=Nc1ccccc1,·,–,·,–,·
CCOC(=O)C1=C(C)N(CC)C(=S)NC1c1ccc(Cl)cc1 (configuration not stated),–,–,–,–,-7.08
Cn1c(-c2ccc3c(c2)OCO3)cnc1NCc1ccccc1,–,–,–,–,-5.98
Brc1ccc(-c2nn3c(-c4ccco4)nnc3s2)o1,–,–,–,–,–
